Laboratory results as given in PubChem BioAssay (EPA / NIEHS).
More than one record can exist for a structure, and the calls need not agree. Calls of active or inactive are those of the source. The calls were made as follows: active = hit-call score of the fitted dose curve at least 0.9, where 1 is the maximum; inactive = score below 0.9.

The molecules below were run against Nuclear respiratory factor 1 (Homo sapiens) (UniProt Q16656) (assay: ATG_NRF1_CIS: Attagene CIS-FACTORIAL HepG2 Assay for human Nuclear Respiratory Factor 1 (NRF1) Orphan Gene (AID 2282987)). Conditions: HepG2 NRF1 cis-element reporter, Attagene multiplex; actives raise or lower the signal.
Sequence of Nuclear respiratory factor 1 (Homo sapiens) (Q16656 whole entry, looked up): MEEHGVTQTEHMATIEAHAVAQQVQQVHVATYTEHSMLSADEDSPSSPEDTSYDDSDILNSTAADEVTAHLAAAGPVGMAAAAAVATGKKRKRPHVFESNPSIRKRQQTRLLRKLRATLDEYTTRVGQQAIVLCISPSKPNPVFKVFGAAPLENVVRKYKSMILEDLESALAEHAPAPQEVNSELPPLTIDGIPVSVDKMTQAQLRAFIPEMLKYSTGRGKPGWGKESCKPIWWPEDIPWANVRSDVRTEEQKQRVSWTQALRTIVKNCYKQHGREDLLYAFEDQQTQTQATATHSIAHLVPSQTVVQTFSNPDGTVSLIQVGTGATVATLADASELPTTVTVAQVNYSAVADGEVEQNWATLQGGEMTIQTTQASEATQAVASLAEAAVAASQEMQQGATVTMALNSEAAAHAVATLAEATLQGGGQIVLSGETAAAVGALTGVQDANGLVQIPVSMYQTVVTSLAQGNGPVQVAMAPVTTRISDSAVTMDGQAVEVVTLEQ
Experimental: ATG_CIS is a cell-based, multiplexed-readout assay that uses HepG2, a human liver cell line, with measurements taken at 24 hours after chemical dosing in a 24-well plate.ATG_NRF1_CIS is one of 52 assay component(s) measured or calculated from the ATG_CIS assay. It is designed to make measurements of mRNA induction, a form of inducible reporter, as detected with fluorescence intensity signals by Reverse transcription polymerase chain reaction (RT-PCR) and Capillary electrophoresis technology.Data from the assay component ATG_NRF1_CIS was analyzed into 1 assay endpoint. This assay endpoint, ATG_NRF1_CIS, was analyzed with bidirectional fitting relative to DMSO as the negative control and baseline of activity. Using a type of inducible reporter, measures of mRNA for gain or loss-of-signal activity can be used to understand the reporter gene at the transcription factor-level as they relate to the gene NRF1. Furthermore, this assay endpoint can be referred to as a primary readout, because this assay has produced multiple assay endpoints where this one serves a reporter gene function. To generalize the intended target to other relatable targets, this assay endpoint is annotated to the dna binding intended target family, where the subfamily is nuclear respiratory factors.
Human liver HepG2 cells are transiently transfected with multiple reporter transcription units (MRTUs) in 6-well plates using FuGene 6 reagent (Roche; 3 ml FuGene/1 mg DNA). The MRTU constructs are regulated by a cis-regulating element (promoter). […] A major difference between the CIS and TRANS system is that in CIS activities of endogenous TFs are measured, whereas the TRANS assay evaluates changes in activities of exogenous, chimeric NR-Gal4 proteins. […] At the end of 24 hour incubation, total RNA was isolated using TriZol reagent (Invitrogen). The isolated RNA is then reverse-transcribed using oligo(dT) primer and Mo-MLV reverse transcriptase (Invitrogen) with DNAse I (Ambion) treatment for 30 min. The one-tenth of the produced cDNA was amplified by PCR using Taq DNA polymerase (Invitrogen) and two reporter sequence-specific primers. The PCR products were fluorescently labeled by primer extension with 6-arboxyfluorescein (6-FAM) 5'-labeled reporter sequence-specific primer (2 min at 95 C, 20 s at 68 C and 10 min at 72 C) and these products were digested with 5U of HpaI (New England Biolabs) for 2h at 37 C. The fragments were purified using Qiaquick PCR columns (Qiagen), analyzed on an ABI 3130xL genetic analyzer (Applied Biosystems) with peak positions identified by using a set of X-rhodamine (ROX)-labeled MapMarker1000 molecular weight standards (BioVentures). The raw capillary electrophoresis data was processed using Attagraph software (Attagene).
With `NCc1cccc(C2CCN(C(=O)c3ccc(C#Cc4ccccc4F)o3)CC2)c1` the outcome was “inactive”. For `O=c1c(-c2ccc(O)cc2)coc2cc(O)cc(O)c12`, the outcome was “inactive”. `CCN(Cc1cccnc1)C(=O)c1cccc(Cl)c1[C@]1(C)C(=O)N(Cc2ccc(OC)cc2OC)c2ccc(Cl)cc21` was tested, and the AC50 was 9.65 µM (active). For `CN1C(=O)CC[C@H]1c1cccnc1`, the outcome was “inactive”. With `CCCCCCCCCCCO` the outcome was “inactive”. In the case of `COc1ccc2cc(S(=O)(=O)N[C@H](CC(=O)N[C@H](Cc3ccc(CN4[C@H](C)CCC[C@@H]4C)cc3)C(=O)N(C)C(C)C)c3ccc4c(c3)OCO4)ccc2c1`, the outcome is reported as “inactive”. With `O=C(O)Cc1cc(I)c(Oc2ccc(O)c(I)c2)c(I)c1` the AC50 was 159 µM (active) and the outcome was “inactive”. With `O=c1[nH]sc2ccccc12` the outcome was “inactive”. In the case of `c1ccc2n[nH]nc2c1`, the outcome is reported as “inactive”. `C[C@]12CC[C@@H]3c4ccc(O)cc4CC[C@H]3[C@@H]1CCC2=O` was tested, and the outcome was “inactive”. `CC(O)CC(C)(C)O` (stereo unspecified) was tested, and the outcome was “inactive”. In the case of `CC(C)(C)c1csc(-c2cc3cc(OCc4ccccc4CC(=O)O)ccc3o2)n1`, the outcome is reported as “inactive”. For `Cc1ccc(C(C)C)cc1`, the outcome was “inactive”. In the case of `Cc1ccc2oc(CN(Cc3ccccc3)C(=O)Nc3c(F)cc(F)cc3F)c(-c3ccc(Cl)cc3)c2c1`, the outcome is reported as “inactive”. With `CN(C)c1ccc(C(=C2C=CC(=[N+](C)C)C=C2)c2ccc(N(C)C)cc2)cc1` the outcome was “inactive”. `NC(=O)c1nc(-c2cccc(-c3cc(F)ccc3OCC(F)(F)C(F)(F)F)c2)n[nH]1` was tested, and the outcome was “inactive”. For `CN(C[C@@H](CC[N+]12CCC(C3CCCCC3)(CC1)CC2)c1ccc(Cl)c(Cl)c1)C(=O)c1cc(C(F)(F)F)cc(C(F)(F)F)c1`, the outcome was “inactive”. With `O=C(Nc1ccc(Cl)cc1)Nc1ccc(Cl)c(Cl)c1` the outcome was “inactive”. For `CCCCCCCCN(C)CCCCCCCC`, the outcome was “inactive”. `CCCCCc1ccc(N)cc1` was tested, and the outcome was “inactive”. With `O=C=NCCCCCCN=C=O` the outcome was “inactive”. In the case of `CC[C@H](NC(=O)c1cc(F)ccc1NS(=O)(=O)c1cccc2cccnc12)c1ccccc1`, the outcome is reported as “inactive”. With `CCCCOC(=O)c1ccc(O)cc1` the outcome was “inactive” and the AC50 was 100 µM (active). In the case of `Cc1cn([C@H]2C[C@H](N=[N+]=[N-])[C@@H](CO)O2)c(=O)[nH]c1=O`, the outcome is reported as “inactive”. With `CC(=O)N1CCN(c2ccc(OC[C@H]3CO[C@](Cn4ccnc4)(c4ccc(Cl)cc4Cl)O3)cc2)CC1` the outcome was “inactive”. In the case of `O=C1CCC(C2CCCCC2)CC1`, the outcome is reported as “inactive”. `O=C(O)c1ccccc1-n1cc(C(=O)O)c(=O)c2cc(Nc3c(F)cc(F)cc3Cl)c(Cl)cc21` was tested, and the outcome was “inactive”. For `CCCOC(=O)c1cc(O)c(O)c(O)c1`, the outcome was “inactive”. For `Cc1occc1C(=O)Nc1ccc(C(=O)N2CCC(F)(F)/C(=C\C(=O)N3CCC(N4CCCCC4)CC3)c3ccccc32)cc1`, the outcome was “inactive”. With `CCCCCCCCOc1ccc(C(=O)c2ccccc2)c(O)c1` the outcome was “inactive”. `CCN(CC)C(=O)c1cc(S(=O)(=O)Cc2ccccc2)c(N2CCC(c3ccccc3)CC2)cc1N(CC)CCN(C)C` was tested, and the outcome was “inactive”. `Cc1oc2c(NC(=O)c3c(Cl)cccc3Cl)cccc2c1C(C)(C)O` was tested, and the outcome was “inactive”. In the case of `O=C(O)Cn1c(=O)n(Cc2ccc(Br)cc2F)c(=O)c2ccc(Cl)cc21`, the outcome is reported as “inactive”. For `COc1cc(C(=O)NC2CCN(C)CC2)ccc1Nc1ncc2c(n1)N(C1CCCC1)CC(F)(F)C(=O)N2C`, the outcome was “inactive”. In the case of `Oc1ccccc1`, the outcome is reported as “inactive”. In the case of `CCN(Cc1cccc(S(=O)(=O)O)c1)c1ccc(C(=C2C=CC(=[N+](CC)Cc3cccc(S(=O)(=O)O)c3)C=C2)c2ccccc2S(=O)(=O)[O-])cc1`, the outcome is reported as “inactive”. In the case of `Cc1cc(F)ccc1-c1cc(N2CC[C@@H](O)[C@H]2CO)ncc1N(C)C(=O)C(C)(C)c1cc(C(F)(F)F)cc(C(F)(F)F)c1`, the outcome is reported as “inactive”. In the case of `CC(C)(c1cc(Br)c(O)c(Br)c1)c1cc(Br)c(O)c(Br)c1`, the AC50 is reported as 53.3 µM (active) and the outcome is reported as “inactive”.
